# Compound activity: PubChem, National Center for Advancing Translational Sciences (NCATS)
# Compounds with a hit are over-represented: about 5.8% of the library has one in this group of screens.
# uPA generation – inhibitors of cell surface uPA generation. cell surface uPA generation assay, qHTS. Potency, µM (top dose mostly 38.3 µM), for the others: top-dose activity change, negative = inhibition, hits mostly inhibitors. 0.31% of 330,000 active. AID 540303; active = well fitted inhibition curve with a large enough effect; inconclusive = small, poorly fitted or top-dose-only effect; inactive = no such curve, though single readings can be large or run the other way; tested in mouse RAW 264.7 cells; also: potency is read from the fitted curve at half-maximal effect; % is scaled to controls: 0 for no effect and ±100 for the full control effect; nearly all actives have a fitted effect of over 55% in size
# TRPV1 PAM – enhances activation of the human vanilloid receptor TRPV1. Q8NER1. TRPV1-expressing cells, Fluo-8 calcium influx, capsaicin EC20 potentiation. potentiation, % at 8.33 µM. 0.02% of 320,000 active. AID 540277; in the data active = potentiation above about 80%; inconclusive = between about 30% and that limit; also: 0% is about no effect
#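 Fluo-8 calcium influx in TRPV1-expressing cells, kinetic read (ex 480/em 520 nm). Compound added and read 3 min for agonist activity, followed by capsaicin at EC20 final and 2 min further read for enhancement.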
# TRPV1 agonist – agonists of human vanilloid receptor 1 (TRPV1); TRPV1-expressing cells, Fluo-8 calcium influx, agonist mode; 0.19% of 320,000 active; Q8NER1; activation, % at 8.33 µM; in the data active = activation above about 80%; inconclusive = between about 30% and that limit; also: 0% is about no effect
#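 Cells expressing TRPV1 were dye-loaded with Fluo-8 and read kinetically: 10 s baseline, 3 min after compound (agonist portion), then 2 min after EC20 capsaicin (allosteric enhancer portion). Calcium-bound dye fluorescence at 480/520 nm.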
# VP16 counter – counter-screen for ROR gamma inhibitors: Gal4-VP16 reporter. 3.5% of 310,000 active. Potency, µM (highest dose often 53.6 µM), inactives show at the top dose activity, negative = inhibition, actives largely listed as inhibitors. AID 2546. Drosophila S2 Gal4-VP16 UAS-luciferase, luminescence, 20 h;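 also: Gal4-VP16 expression switched on by copper sulfate through the metallothionein promoter; potency is read from the fitted curve at half-maximal effect; % is scaled to controls: 0 for no effect and ±100 for the full control effect; nearly all actives have a fitted effect of over 50% in size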
# RORgamma inh – inhibitors of mouse ROR gamma transcriptional activity. P51450. Drosophila S2 Gal4-RORgamma UAS-luciferase reporter, 20 h. Potency, µM (doses to about 53.6 µM), without a hit: at the top dose activity change, negative = inhibition, actives largely listed as inhibitors. 5.4% of 310,000 active. AID 2551; also: potency is read from the fitted curve at half-maximal effect; % is scaled to controls: 0 for no effect and ±100 for the full control effect; nearly all actives have a fitted effect of over 60% in size
# Target sequence (P51450 whole entry, looked up, the tested form may be a part): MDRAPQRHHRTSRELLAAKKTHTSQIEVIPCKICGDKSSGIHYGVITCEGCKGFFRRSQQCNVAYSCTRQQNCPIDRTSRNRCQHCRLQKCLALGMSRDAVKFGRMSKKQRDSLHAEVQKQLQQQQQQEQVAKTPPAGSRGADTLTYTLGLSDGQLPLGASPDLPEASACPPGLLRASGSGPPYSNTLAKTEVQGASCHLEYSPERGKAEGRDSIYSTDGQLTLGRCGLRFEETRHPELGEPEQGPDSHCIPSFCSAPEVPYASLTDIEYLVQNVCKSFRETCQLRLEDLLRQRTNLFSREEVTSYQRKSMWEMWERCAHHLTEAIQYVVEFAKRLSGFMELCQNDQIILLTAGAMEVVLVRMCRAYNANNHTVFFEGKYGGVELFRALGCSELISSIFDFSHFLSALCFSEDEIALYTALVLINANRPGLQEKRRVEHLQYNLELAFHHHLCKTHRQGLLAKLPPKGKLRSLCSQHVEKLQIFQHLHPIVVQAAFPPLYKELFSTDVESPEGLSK
#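 Drosophila S2 cells stably expressing Gal4-DBD/mouse RORγ fusion under metallothionein promoter plus UAS-luciferase; compound 1 h, then 700 uM CuSO4 induction for 20 h at ambient temperature; inhibition read as reduced luminescence.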
# The depositor's hits bear a star; ? = inconclusive; . = no result given; ! = not confirmed by another sample; [ ] = another dose, or the depositor's remark. Unless noted, calls follow the shape of the dose curve; as a rule, active = well fitted curve in the direction sought with a large enough effect; inconclusive = small, poorly fitted or top-dose-only effect, or another doubt; inactive = no such curve, though single readings can be large; an effect the other way counts as inactive or inconclusive.
SMILES,uPA generation,TRPV1 PAM,TRPV1 agonist,VP16 counter,RORgamma inh
Cc1cnc(=O)[nH]c1SCC(=O)c1ccc(F)cc1,-3.5%,2.3,-1.3,-3.2%,-8.4%
Cc1cc(NCCCCO)n2c(nc3ccccc32)c1C#N,0.0%,3.2,0.4,-6.1%,-9.3%
Cc1nn(CC2CC2)c(=O)n1-c1cccc(Cl)c1,-0.5%,-8.6,1.1,8.2%,20.3%
CSCC[C@H](N)C(=O)N[C@@H](C)C(=O)NCC(=O)N[C@@H](CCCN=C(N)N)C(=O)N[C@@H](CO)C(=O)NCC(=O)N[C@@H](CC(=O)O)C(=O)N[C@@H](CO)C(=O)N[C@@H](CC(=O)O)C(=O)N[C@@H](CCC(=O)O)C(=O)N[C@@H](CC(=O)O)C(=O)N[C@@H](CC(C)C)C(=O)N[C@@H](CC(C)C)C(=O)N[C@@H](CCCCN)C(=O)N[C@@H](C)C(=O)N[C@H](C(=O)O)C(C)C,.,.,.,-1.0%,0.1%
Cc1ccc(S(=O)(=O)/N=C2\C(=O)c3ccccc3C([O-])=C2n2cc[n+](CCC(C)C)c2)cc1,?,2.0,0.7,?,8.91µM*
COc1ccc(/C(N)=N/OC(=O)c2ccco2)cc1,-11.1%,-1.8,8.7,10µM*,7.94µM*
C=CCN=c1scc(-c2ccccc2)n1/N=C/c1ccccn1,0.398µM*!,-20.7,24.6,10µM*,5.01µM*
COc1ccc2nc(NC(=O)c3cc(C)oc3C)sc2c1,-6.6%,-9.5,?,?,?
Nc1nc2nc(-c3ccccc3)cc(C(F)(F)F)c2s1,3.5%,-15.4,0.4,1.3%,-34.4%
Cc1ccc(C(=O)N2CCN(c3ccc(NC(=S)NC(=O)c4cccs4)cc3)CC2)cc1,-4.2%,15.4,0.2,11.2µM*,7.08µM*
Oc1ccc(/C=C/c2ccc3cccc(O)c3n2)cc1Br,?,-2.8,9.2,17.8µM*,3.16µM*
CC1(C)CC(=O)C=C(NNC(=O)c2ccccc2O)C1,?,0.7,5.7,11.2µM*,12.6µM*
O=C(N/N=C/c1ccccn1)c1sc2ccccc2c1Cl,?,.,.,3.16µM*,2.82µM*
CCCCn1c(NC(=O)C2CCCCC2)nc2ccccc21,-6.5%,-15.0,?,2.82µM*,1.26µM*
COCCN(C(=O)COC(=O)Cc1cccc(OC)c1)c1c(N)n(CC(C)C)c(=O)[nH]c1=O,8.3%,3.9,0.1,.,.
COc1ccc(C2=Nn3c(nnc3-c3ccc(OC)c(OC)c3)SC2)cc1,.,.,.,-0.8%,-1.5%
CNC(=S)N1CCc2cc(OC)c(OC)cc2C1COc1ccc(OC)cc1 (stereo unspecified),3.2%,-2.7,1.7,9.8%,?
Cc1ccc(/C=N/NC(=O)c2c(C)nc3ccc(Br)cn23)cc1,?,10.2,8.6,?,7.08µM*
COc1ccc(C(=O)Nc2cccnc2)cc1OC,-7.0%,?,1.7,8.7%,-11.7%
COC(=O)c1cccnc1NC(=S)NC1CCCCC1,-9.3%,-4.0,?,1.26µM*,0.631µM*
Cc1nn(C(C)(C)C)c(N)c1-c1ccccc1,0.4%,1.9,-4.0,-14.6%,3.5%
O=C(NC(Cc1ccccc1)C(=O)O)c1ccc(S(=O)(=O)N2CCCC2)cc1 (stereo unspecified),.,13.9,-4.2,2.1%,-2.7%
CCOC(=O)N1CCN(S(=O)(=O)c2ccc(OC)c(C(=O)N3CCCCC3)c2)CC1,2.7%,-1.8,2.9,-5.1%,-12.5%
Cc1ccc(/C=C(\C#N)C(=O)NC(C)c2ccccc2)o1 (stereo unspecified),-0.5%,?,9.1,23.4%,?
COc1c(/C=N/Nc2nc(N3CCCCC3)nc(N3CCCCC3)n2)cccc1[N+](=O)[O-],-10.4%,16.0,?,14.4%,0.316µM*
SMILES,uPA generation,TRPV1 PAM,TRPV1 agonist,VP16 counter,RORgamma inh
C=C(Nc1ccc(OC)cc1)C(=O)OC,.,.,.,-15.6%,-12.3%
CC(Sc1ccccc1)C(=O)NCCc1ccccc1 (stereo unspecified),-5.3%,-12.3,20.3,-2.1%,37.2%
Cc1nn(-c2ccccc2)c(N2CCCC2)c1/C=N/NC(=S)Nc1ccc(F)cc1,13.0%,.,.,.,.
Cc1cc(/C=N/NC(=O)c2ccc(O)cc2)c(C)n1C1CC1,0.1%,10.4,0.9,?,12.6µM*
O=C(CSc1cn(Cc2ccccc2)c2ccccc12)NCc1ccc(F)cc1,-24.8%,-8.4,?,-23.8%,-0.6%
COc1cc(C(=O)N/N=C/c2sccc2C)cc(OC)c1OC,-9.9%,7.5,0.1,?,20µM*
Cn1c(=O)c(-c2cccc(C#N)c2)nc2cnc(Oc3ccccc3)nc21,.,.,.,7.3%,17.9%
